Source: PubChem
Sampled rows, rich in hits. Any-hit rate of the full collection: about 3.5%.
Tau fibril FP: qHTS for Inhibitors of Tau Fibril Formation, Fluorescence Polarization; K18 P301L tau heparin fibrillization, Alexa594 FP, 6 h; Potency, µM (top dose mostly 57.7 µM), for inactives: at the top dose activity, negative = inhibition, most hits filed as inhibitors; 280,000 tested, 0.39% active; AID 1468, 2008; further: nearly all actives have a fitted effect of over 55% in size
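Human K18 P301L fragment (15 uM unlabeled plus 0.24 uM Alexa 594-labeled) in 100 mM sodium acetate pH 7 with compound, aggregation induced by 20 uM heparin for 6 hr at 37 C. ThT (30 uM) added for 1 hr, then Alexa 594 FP read.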
Tau fluor counter: Counterscreen qHTS for Inhibitors of Tau Fibril Formation, Fluorescence Polarization | tau K18 P301L Alexa594 fluorescence, heparin fibrillization | Potency, µM (highest dose often 57.7 µM), for inactives: at the highest dose activity change, negative = decrease | 280,000 tested, 0.93% active; further: nearly all actives have a fitted effect of over 55% in size
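Human K18 P301L tau (15 uM unlabeled plus 0.24 uM Alexa 594-labeled, final) in 100 mM sodium acetate pH 7 was mixed with compound and 20 uM heparin and incubated 6 hr at 37 C.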
TR SRC2 fluor cs: Total Fluorescence Counterscreen for Inhibitors of the Interaction of Thyroid Hormone Receptor and Steroid Receptor Coregulator 2; TRb/SRC2 Texas Red total fluorescence interference; Potency, µM (highest dose often 106 µM), without a hit: top-dose fluorescence change, negative = quenching; 280,000 tested, 0.29% active; AID 1479, 2009; active means well fitted curve in either direction with a large enough effect; inconclusive means small, poorly fitted or top-dose-only effect
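Human TRb ligand-binding domain at 0.6 uM with 20 nM Texas Red SRC2 peptide in Tris buffer containing 1 uM T3 and 5% DMSO, incubated with compound 5 h at ambient temperature. Total fluorescence (555/632 nm) calculated as parallel + 2 × perpendicular.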
Tau fibril ThT: qHTS for Inhibitors of Tau Fibril Formation, Thioflavin T Binding; Potency, µM (top dose mostly 57.4 µM), for inactives: top-dose activity, negative = inhibition, hits mostly inhibitors; AID 1460, 2008; recombinant tau K18 P301L, heparin-induced fibrillization, ThT fluorescence; Microtubule-associated protein tau (Homo sapiens), P10636; 270,000 tested, 2.1% active; further: nearly all actives have a fitted effect of over 55% in size
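ThT emission at 510 nm, taken 1 hr after adding 30 uM dye, quantifies aggregates formed when 20 uM heparin acts on human tau K18 P301L for 6 hr at 37 C.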
KDM4E inh: qHTS Assay for Inhibitors of Human Jumonji Domain Containing 2E (JMJD2E). Lysine-specific demethylase 4E (Homo sapiens), B2RXH2. JMJD2E catalytic domain, FDH-coupled NADH fluorescence (FDH is formaldehyde dehydrogenase). Potency, µM (doses to about 57.1 µM), for inactives: at the highest dose activity change, negative = inhibition, hits mostly inhibitors. 230,000 tested, 1.6% active. AID 2147, 2009; active means well fitted inhibition curve with a large enough effect, not every such curve was filed as active; inconclusive means small, poorly fitted or top-dose-only effect, or another doubt; inactive means no such curve, though single readings can be large or run the other way;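 further: 0% = wells with enzyme and -100% = buffer wells without enzyme; nearly all actives have a fitted effect of over 50% in size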
TRb-SRC2 inh: qHTS for Inhibitors of the Interaction of Thyroid Hormone Receptor and Steroid Receptor Coregulator 2; Potency, µM (top dose mostly 106 µM), for the others: at the top dose activity change, negative = inhibition, actives largely listed as inhibitors; 280,000 tested, 0.065% active; TRbeta-SRC2 peptide binding, fluorescence polarization; receptor liganded with 1 µM T3; Thyroid hormone receptor beta (Homo sapiens), P10828;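 further: plate controls were bound peptide for no effect and peptide without receptor for full effect; nearly all actives have a fitted effect of over 50% in size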
Target sequence (P10828 whole entry, looked up): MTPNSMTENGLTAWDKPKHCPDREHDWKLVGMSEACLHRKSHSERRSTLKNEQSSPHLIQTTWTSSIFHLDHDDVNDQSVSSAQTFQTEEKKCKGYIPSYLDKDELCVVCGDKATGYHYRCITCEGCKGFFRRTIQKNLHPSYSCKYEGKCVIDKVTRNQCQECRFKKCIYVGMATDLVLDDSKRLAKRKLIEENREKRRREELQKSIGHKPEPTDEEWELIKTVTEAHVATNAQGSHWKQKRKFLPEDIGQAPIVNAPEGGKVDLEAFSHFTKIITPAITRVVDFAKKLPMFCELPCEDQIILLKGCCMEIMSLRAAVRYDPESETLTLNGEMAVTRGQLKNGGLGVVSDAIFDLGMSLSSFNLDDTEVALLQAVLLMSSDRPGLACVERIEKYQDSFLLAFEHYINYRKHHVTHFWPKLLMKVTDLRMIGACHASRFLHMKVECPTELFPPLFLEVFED
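A fluorescence polarization screen tested compounds at multiple concentrations against complex formation between 0.6 uM TRb ligand-binding domain and 20 nM Texas Red SRC2 peptide, with 1 uM T3 present; readout after 5 hr.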
An asterisk follows results filed as active; ? = inconclusive; . = no result given; [ ] = remark or other dose. Unless noted, the call rests on the fitted dose curve; in most records, active means well fitted curve in the direction sought with a large enough effect; inconclusive means small, poorly fitted or top-dose-only effect, or another doubt; inactive means no such curve, though single readings can be large; an effect the other way counts as inactive or inconclusive. Unless noted, on the % scale 0 is the no-effect control and ±100 the full control effect; potency means the concentration at half of the fitted maximal effect.

SMILES	Tau fibril FP	Tau fluor counter	TR SRC2 fluor cs	Tau fibril ThT	KDM4E inh	TRb-SRC2 inh
Cc1cc(N2CCCCC2)nc2ccc(NC(=O)c3ccc(Br)o3)cc12	?	25µM*[quencher]	-5%	8.9µM*	?	-3%
CCC1CO/C(=C(\C(Cl)=C(Cl)Cl)[N+](=O)[O-])N1 (configuration not stated)	?	-19%	-3%	35µM*	-3%	-10%
COc1cc(/C=N/Nc2ccccc2)ccc1OC(=O)c1cccs1	-3%	-3%	?	2%	7%	-14%[53 µM]
Nc1cc(OCC(F)(F)F)cc([N+](=O)[O-])c1	14%	-1%	-1%	-9%	-1%	1%
CC(=O)Nc1ccc(-c2csc(N/N=C(/C)c3ccccc3)n2)cc1	?	11µM*[quencher]	1%	.	?	3%
Fc1cccc(C[n+]2csc3ccccc32)c1	?	-23%	-3%	25µM*	?	-1%
COc1cc(CNCCSc2nnnn2C)ccc1OCc1ccccc1	-3%	-14%	-26%	-6%	.	2%
CCOCCCNC(=O)c1c[nH]c2ccc(S(=O)(=O)Nc3cccc(OC)c3)cc2c1=O	1%	3%	-2%	0%	2%	0%
Cc1ccc2nc(SCc3nc(-c4ccc(Cl)cc4)no3)[nH]c2c1	18µM*	10µM*[quencher]	1%	?	.	0%
NS(=O)(=O)c1ccc(NC(=S)NC(=O)c2ccc(-c3ccccc3)cc2)cc1	2%	0%	0.32µM*[quencher]	5%	-1%	-22%[53 µM]
COc1ccc(CN2C=C3C(=O)C(C)(OC(=O)CCc4ccccc4)C(=O)C=C3C=C2c2ccc(C#N)cc2)cc1 (configuration not stated)	2%[11.6 µM]	-9%[11.6 µM]	-2%[11.2 µM]	?	?	-1%[11.2 µM]
Cc1ccc2nc(/C(C#N)=C\c3ccc(N4CCCCC4)c([N+](=O)[O-])c3)[nH]c2c1	7%	-30%	0%	3.2µM*	-15%	-2%
CCOC(=O)c1c(-c2cccc([N+](=O)[O-])c2)csc1NC(=O)C1CC1	0%	-30%	0%	?	5%	1%
O=C(N/N=C/c1ccc([N+](=O)[O-])o1)c1cn(-c2ccccc2)nc1-c1ccccc1	8%	?	8%	-18%	-5%	6%
CC(=O)Nc1ccc(-c2cc(-c3ccc(NC(C)=O)cc3)nc(-c3ccc(NC(C)=O)cc3)n2)cc1	?	1%	1%	4%	?	15%
Cc1cccc(C(=O)NC(=S)NNC(=O)c2ccccc2Cl)c1	0%	-7%	-4%	?	?	-6%
CCOc1ccc(NC(=O)Cn2c(=O)c(CNc3ccc(OC)cc3)cc3ccc(OC)cc32)cc1	?	20µM*[quencher]	-2%	?	.	-3%
Cc1ccc(N=Cc2ccc[nH]2)c(O)c1	?	?	-2%	16µM*	?	-6%
Cc1cccc(OCC(=O)N/N=C/c2ccc(N(C)C)cc2)c1	7%	-29%	-6%	3.5µM*	?	1%
Cc1ccc(C2=CSC3=NNC4(CCCCC4)NN23)cc1	0%	-26%	3%	?	-10%	9%
CCOC(=O)Cn1nnc(-c2cc(OC)c(OC)c(OC)c2)n1	-2%	-1%	4%	0%	2%	5%
COC(=O)CSc1nc(N2CCOCC2)c2c(c1C#N)CC(C)(C)N(C)C2	-1%	-5%	-2%	-2%	?	-9%
O=C(COC(=O)c1ccc2c(c1[N+](=O)[O-])C(=O)c1ccccc1C2=O)NC1CC1	-5%	?	0%	10µM*	6%	-4%
